Screening data (PubChem)
An excerpt weighted towards active compounds, which were near 28% of everything screened.
PLK1 inh = PLK1 (human) kinase inhibition; P53350; recombinant PLK1 kinase, TR-FRET peptide phosphorylation; inhibition, % at 10 µM; 0.53% of 97,000 active;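 active = inhibition of 50% or more in the single-concentration screen; inactive = inhibition below 50%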;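 note: 0% = DMSO max control and 100% = H-89 dihydrochloride min control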
Target sequence (P53350 whole entry, looked up): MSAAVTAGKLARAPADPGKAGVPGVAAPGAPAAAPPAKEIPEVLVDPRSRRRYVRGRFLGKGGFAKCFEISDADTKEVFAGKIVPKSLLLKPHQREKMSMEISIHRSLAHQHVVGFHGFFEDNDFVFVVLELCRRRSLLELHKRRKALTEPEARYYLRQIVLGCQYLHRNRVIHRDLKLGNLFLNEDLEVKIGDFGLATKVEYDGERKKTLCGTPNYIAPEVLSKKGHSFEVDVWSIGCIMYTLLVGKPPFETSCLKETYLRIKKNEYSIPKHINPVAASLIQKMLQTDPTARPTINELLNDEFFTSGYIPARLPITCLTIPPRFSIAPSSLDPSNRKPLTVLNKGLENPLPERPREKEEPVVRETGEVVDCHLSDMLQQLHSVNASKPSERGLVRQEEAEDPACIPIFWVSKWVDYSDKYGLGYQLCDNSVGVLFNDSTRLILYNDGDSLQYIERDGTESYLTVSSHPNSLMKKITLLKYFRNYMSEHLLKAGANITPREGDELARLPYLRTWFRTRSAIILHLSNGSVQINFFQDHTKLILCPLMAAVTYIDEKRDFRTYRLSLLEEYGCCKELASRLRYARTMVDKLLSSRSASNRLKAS
CYP2C19 activ = increases human CYP2C19 enzyme activity; activation factor at 5 µM; 96,000 tested, under 10 active; AID 1025; recombinant CYP2C19, luciferin-H EGE luminescence; hits give high values; 0 = fully inhibited enzyme, 1 = untreated enzyme;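 active = activation factor of at least 2 at 5 µM in the primary screen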;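 note: 0 = wells with 2.5 mM tranylcypromine and 1 = vehicle-only wells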
PLK1 PBD inh = inhibitors of human Plk1 polo box domain binding. inhibition, %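 (tested at about 20 µM)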. AID 693. P53350. Plk1 PBD phosphopeptide binding, fluorescence polarization. 0.13% of 97,000 active; in the data active = inhibition above about 34%, passing the limit was not always enough
CYP2C9 act = activators of human CYP2C9; recombinant CYP2C9, luciferin-H conversion, luminescence; hits give high values; factor 1 = untreated enzyme, 0 = blocked; activation factor at 5 µM; 1.4% of 96,000 active; AID 1024;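 active = activation factor of 2 or more for CYP2C9 at a 5 µM dose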;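 note: 0 = sulfaphenazole-blocked wells and 1 = vehicle-only wells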
CYP2C19 inh = blocks human cytochrome P450 2C19; AID 778; 21% of 96,000 active; inhibition, % at 5 µM; P33261; CYP2C19 Supersomes, luciferin-H EGE luminescence, 30 min;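 active = CYP2C19 inhibition above a set limit at 5 µM in the primary screen, cut at about 50% in these data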;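 note: plate controls were negative control wells for no effect and 2.5 mM tranylcypromine positive control for full effect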
CYP2C9 inh = human CYP2C9 inhibition | inhibition, % at 5 µM | CYP2C9 Supersomes, luciferin-H conversion, luminescence | 20% of 96,000 active | AID 777 | P11712;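 active = blocking of liver enzyme CYP2C9 beyond about 50% at 5 µM, limit read from the data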
* hit, by the source's call; · = not tested or not shown.

SMILES	PLK1 inh	CYP2C19 activ	PLK1 PBD inh	CYP2C9 act	CYP2C19 inh	CYP2C9 inh
Cc1ccccc1OCC(=O)NNC(=O)c1ccc(-c2ccccc2)cc1	-5	0.8	0	1.2	16	-24
CCCCOC(=O)C1[C@H]2C(=O)N(c3ccccc3CC)C[C@]23C=C[C@H]1O3 (stereo not given in full)	-6	1	-24	1.3	-1	-25
C=CCn1c(C)c(C(C)=O)c(N2CCN(c3ccccc3)CC2)nc1=S	-4	0.9	-26	0.9	9	12
CC(=O)NCCn1c(SCC(=O)NCc2ccco2)nc2ccccc2c1=O	-3	0.2	11	1.2	85*	-15
c1ccc(CCc2ccccc2-c2nc(-c3ccccn3)no2)cc1	-10	0.9	-5	0.8	10	19
CCOC(=O)c1nnn(-c2nonc2N)c1COc1cc(C)c(Cl)c(C)c1	1	1.1	3	1	-8	3
CCOc1cccc(CNn2cnnc2)c1OCc1ccccc1	-18	0.4	-22	1	57*	3
O=C(NCCc1c[nH]c2ccc(Cl)cc12)c1cccnc1	1	0.1	-19	0.1	91*	87*
COc1ccc(C(=O)OCn2nnc3ccccc3c2=O)cc1OC	-14	1	-9	0.9	-1	6
O=C1CCCC2=C1C(c1cccs1)n1ncnc1N2 (stereo not given)	36	1.1	36	1.1	-8	-12
Cc1ccc(C(=O)CCC(=O)Nc2cccnc2)cc1C	-8	0.9	-8	0.9	14	6
N#Cc1ccc(CSc2nnc(NC(=O)C3CCCO3)s2)cc1 (stereo not given)	-2	0.8	20	0.8	20	19
O=C(OCC(=O)N1N=C(c2ccc(Cl)cc2)CC1c1ccco1)c1ccccc1O (stereo not given)	-45	0.8	-29	0.1	17	88*
OCCN1CCOCCN(CCO)CCOCC1	-15	1	15	1	2	4
CCOC(=O)c1sc(NC(=O)C(CC)Sc2nnc3c4ccccc4n(C(C)C)c3n2)nc1C (stereo not given)	-8	0.6	0	0.3	35	66*
COc1ccc(OC)c(CNn2c(-c3cccc(C)c3)nc3ccccc3c2=O)c1	-4	0.1	-3	0.2	89*	80*
COc1ccc(OC)c(NC(=O)C2CCCN2C(=O)C2CCC(C)CC2)c1 (stereo not given)	-8	0.5	13	0.4	53*	57*
COc1cc(C)ccc1S(=O)(=O)N1CCN(C23CC4CC(CC(C4)C2)C3)CC1	-6	1	17	1.3	-5	-25
Cn1c(SCc2c(Cl)cccc2Cl)nc(C(F)(F)F)cc1=O	-9	1.1	-15	1	-9	3
O=C(Nc1ccc(F)cc1F)c1noc2c1CCC2	·	1.1	·	1.1	-9	-15
Cc1ccc(NC(=O)C2=C(O)c3sccc3N(C)S2(=O)=O)cc1	-13	1	-3	0.4	-2	64*
CC(C)CNC(=O)NC(=O)COc1c(F)c(F)cc(F)c1F	-4	0.8	-3	1	18	-2
COc1cccc(-n2nnc3c(=O)n(CC(=O)N4CCC(Cc5ccccc5)CC4)cnc32)c1	-15	1.1	-4	1.1	-6	-10
CCOC(=O)C(C)n1cnc2c(nnn2-c2ccc(C)cc2)c1=O (stereo not given)	-1	1	3	0.8	2	16
Cc1cc(CCN2CCC(=O)NC2=S)ccc1OC(C)C	-2	0.2	-27	0.7	80*	25
SMILES	PLK1 inh	CYP2C19 activ	PLK1 PBD inh	CYP2C9 act	CYP2C19 inh	CYP2C9 inh
Cn1c(=O)cc(-c2ccccc2)c2ccccc21	-5	0.1	9	0	87*	96*
Cc1cccc2cc(CN(Cc3cccs3)C3(c4nnnn4C4CCCC4)CCCC3)c(=O)[nH]c12	-6	0.9	7	0.6	12	42
CCCCn1nnnc1NCc1cccnc1	-5	0.3	13	1	70*	-4
CCc1ccc(S(=O)(=O)N2CC(=O)Nc3ccccc32)cc1	-7	0.3	-4	1.7	74*	-68
Cc1nc2nc(-c3cccs3)cn2nc1C	-9	0.4	-7	0.9	62*	8
N#Cc1ccc(COC(=O)c2ccc3c(=O)[nH]c(CN4CCOCC4)nc3c2)cc1	-1	1.1	19	1	-14	0
Cc1nc2c3ccccc3nc(SCC(=O)N3CC(C)CC(C)C3)n2n1 (stereo not given)	-11	0.5	16	0.8	54*	23
O=C(COC(=O)c1ccccc1Nc1cccc(C(F)(F)F)c1)NCc1ccco1	-8	0.6	11	0.4	38	58*
COc1ccc(Cl)cc1N(CC(=O)Nc1cccc(SC)c1)S(C)(=O)=O	-29	0.1	13	0.3	91*	72*
